Assay outcomes (PubChem)
The list is not random: actives were taken first. Their share in the collection is about 7.3%.
FLuc modulator = qHTS profiling assay for firefly luciferase inhibitor/activator using purifed enzyme and Km concentrations of substrates (counterscreen for miR-21 project); purified FLuc, Km substrates, luminescence inhibition; Luciferin 4-monooxygenase (Photinus pyralis), P08659; AID 588342, 2011; 360,000 compounds, 6.9% hits; Potency, µM (highest dose often 57.5 µM), inactives show top-dose activity change, negative = inhibition, actives largely listed as inhibitors;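 further: plate controls were vehicle for no effect and reference inhibitor for full effect; nearly all actives have a fitted effect of over 55% in size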
Target sequence (P08659 whole entry, looked up): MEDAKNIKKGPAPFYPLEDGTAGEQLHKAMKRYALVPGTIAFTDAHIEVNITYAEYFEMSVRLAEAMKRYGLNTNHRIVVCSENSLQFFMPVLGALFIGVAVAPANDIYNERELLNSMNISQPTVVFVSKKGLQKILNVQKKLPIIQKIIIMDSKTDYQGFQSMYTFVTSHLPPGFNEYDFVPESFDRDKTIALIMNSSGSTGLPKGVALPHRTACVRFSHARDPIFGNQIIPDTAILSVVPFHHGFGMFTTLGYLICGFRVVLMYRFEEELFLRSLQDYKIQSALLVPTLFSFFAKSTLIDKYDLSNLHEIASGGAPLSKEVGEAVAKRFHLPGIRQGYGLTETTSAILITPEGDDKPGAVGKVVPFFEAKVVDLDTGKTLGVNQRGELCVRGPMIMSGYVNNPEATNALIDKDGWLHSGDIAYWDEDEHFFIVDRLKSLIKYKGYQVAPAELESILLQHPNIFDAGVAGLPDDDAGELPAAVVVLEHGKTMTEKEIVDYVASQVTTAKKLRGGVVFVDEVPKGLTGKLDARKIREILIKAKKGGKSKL
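Purified P. pyralis luciferase (10nM final) with 10uM D-luciferin and 10uM ATP (Km levels) in 50mM Tris acetate pH 7.5, 10mM Mg acetate, 0.01% Tween-20, 0.05% BSA; qHTS 6-point titration, ~60 µM downward; luminescence read.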
SMN2 splice enh = qHTS Assay for Enhancers of SMN2 Splice Variant Expression; HEK293 SMN2-luciferase splicing reporter, luminescence, 30-36 h; Potency, µM (series often up to 46.1 µM), for inactives: at the top dose activity change, positive = activation, actives largely listed as activators; 210,000 compounds, 2.8% hits; further: % of control where 0% means no effect; nearly all actives have a fitted effect of over 55% in size
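HEK293 cells carry an SMN2 minigene-luciferase reporter in which exon 7 inclusion puts luciferase in frame. Cells were seeded at 2000 cells/well, attached for 10-12 hours, then exposed to compounds for 30-36 hours at 37C before ONE-Glo luminescence.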
KinaseGlo FLuc = Counterscreen for Luciferase (Kinase-Glo TM) Inhibition | Luciferin 4-monooxygenase (Photuris pensylvanica), Q27757 | Kinase-Glo luciferase, ATP luminescence, 8 min | Potency, µM (highest dose often 38.3 µM), without a hit: top-dose activity change, negative = inhibition, hits mostly inhibitors | 200,000 compounds, 0.28% hits | AID 1379, 2008; further: on the % scale 0 is the no-effect control and ±100 the full control effect; nearly all actives have a fitted effect of over 60% in size
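Compound is pinned into ATP-containing buffer (10 uM ATP, imidazole pH 7.2, 7 mM MgCl2). Kinase-Glo luciferase reagent is then added. Light output is recorded following an 8-min room-temperature incubation.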
NPC1 prom act = qHTS Assay for NPC1 Promoter Activators; AID 485313, 2010; Potency, µM (titrated, usually from 9.22 µM), inactives show at the top dose activation, usual class: activators; 320,000 compounds, 2.4% hits; Huh7 NPC1 promoter luciferase reporter, 24 h; further: % of control where 0% means no effect; nearly all actives have a fitted effect of over 60% in size
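Stably transfected Huh7 (NPC1 promoter→luciferase), 1500 cells/well in Opti-MEM + 10% FBS, 2 h settle, then compound 24 h at 37 °C. Luminescence after 10 min with Amplite reagent.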
Rab9 promoter act = qHTS Assay for Rab9 Promoter Activators | AID 485297, 2010 | Huh7 Rab9 promoter-luciferase reporter, luminescence, 24 h | 320,000 compounds, 2.8% hits | Potency, µM (top dose mostly 9.22 µM), for the others: at the top dose activation, negative = inhibition, hits mostly activators; further: % of control where 0% means no effect; nearly all actives have a fitted effect of over 60% in size
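Steps: seed 1500 Huh7 Rab9-luc cells per well, rest 2 h at 37 °C; add compound in DMSO; incubate 24 h; add luciferase reagent, 10 min ambient; read luminescence.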
* = called active by the depositor; ? = inconclusive; · = no result shown; [ ] = remark or other dose. The call rests on the fitted dose curve; in most records, active means well fitted curve in the direction sought with a large enough effect; inconclusive means small, poorly fitted or top-dose-only effect, or another doubt; inactive means no such curve, though single readings can be large; an effect the other way counts as inactive or inconclusive. Potency means the concentration at half of the fitted maximal effect.

SMILES	FLuc modulator	SMN2 splice enh	KinaseGlo FLuc	NPC1 prom act	Rab9 promoter act
CC(/C=C/C=C(C)/C=C/C(=O)O)=C\C=C\C=C(C)\C=C\C=C(C)\C=C\C(=O)O	·	16%	·	·	·
CCC(=O)Nc1cccc(C2=NOC3(C2)C[C@H](C(N)=O)N(C(=O)c2ccc(Cl)cc2)C3)c1 (some centres undefined)	-3%	·	·	-5%	0%
COc1cccc(-n2c(CCn3nc(C)c([N+](=O)[O-])c3C)n[nH]c2=S)c1	-1%	13%	0%	18%	0%
COc1ccc(NC(=O)c2ccc3c(c2)nnn3C2CCCC2)cc1Cl	-2%	·	·	·	·
Cc1oc(-c2ccccc2F)nc1CS(=O)(=O)CC(=O)NCCc1ccc(Cl)cc1	-14%	-6%	·	·	·
COc1ccc(-c2cc(-c3cc(F)ccc3O)[nH]n2)cc1OC	8.5µM*	?	-5%	3.2µM*	4µM*
O=C(/C=C/Nc1ccc(F)c(Cl)c1)c1ccco1	5.4µM*	?	-9%	1%	0%
COc1ccccc1C(=O)N/N=C/c1cnc2ccccc2n1	?	16µM*	-3%	?	?
c1ccc(SCc2nc(-c3ccncc3)no2)cc1	17µM*	11µM*	-3%	4µM*	?
Nc1ccccc1NC(=O)c1ccccc1N	-23%	-3%	-5%	11%	17%
Fc1ccc(NCc2cn3ccccc3n2)cc1	15µM*	?	11µM*	3.2µM*	4µM*
Cc1ccc(-c2cn3cccnc3n2)cc1	15µM*	·	?	2.8µM*	?
COc1ccc(C(=O)Nc2nc3cc4c(cc3s2)OCCO4)c(OC)c1	0.95µM*	·	·	-3%	-3%
CCN(CC)c1ccc(/C=N/NS(=O)(=O)c2ccc(C)c([N+](=O)[O-])c2)cc1	2%	·	·	-4%	-6%
COC(=O)c1sccc1S(=O)(=O)N1CCN(c2ccccc2)CC1	0%	·	·	·	·
O=C(N/N=C/c1cc(Br)c(Br)o1)c1cc2ccccc2o1	1%	·	·	0%	-4%
COc1ccc(/C=C2\NC(=S)N(CC3CCCO3)C2=O)c(OC)c1 (centres undefined)	15µM*	-18%	6%	3%	?
COc1ccc(/C=C2\SC(=S)N(CCC(=O)Nc3cccc(O)c3)C2=O)cc1OC	?	·	·	-6%	-2%
CC(=O)c1cccc(NC(=O)Nc2cccs2)c1	19µM*	15%	-3%	15%	10%
Cc1ccc(CNC(=O)C(C)n2nc(C)c3sc4ccccc4c3c2=O)cc1 (centres undefined)	13µM*	·	·	·	·
COc1cccc(-c2cc(C(F)(F)F)n3nc(C(=O)N4CCCCC4c4cccnc4)cc3n2)c1 (centres undefined)	15µM*	-49%	-4%	-8%	-10%
COc1ccc(-n2ncc3c(NCC(C)C)ncnc32)cc1	1.1µM*	2µM*	1%	0.4µM*	0.35µM*
Cc1cc(C)cc(NC(=O)C(=O)NCC(c2ccc3c(c2)OCO3)N2CCOCC2)c1 (centres undefined)	-3%	·	·	·	·
CN(C)c1ccc(NC(=O)Cn2cc(S(=O)(=O)Cc3ccccc3Cl)c3ccccc32)cc1	9.5µM*	·	·	·	·
O=C(Nc1ccc(Br)cc1Cl)c1ccc2c(=O)n3c(nc2c1)CCC3	21µM*	·	·	3.5µM*	3.5µM*
SMILES	FLuc modulator	SMN2 splice enh	KinaseGlo FLuc	NPC1 prom act	Rab9 promoter act
O=C(NC(=S)Nc1ccc(N2CCCCC2)cc1)c1cccs1	5.4µM*	-1%	7%	1.3µM*	2.2µM*
Cc1ccc(S(=O)(=O)CC(=O)c2ccc3c(c2)OCCO3)cc1	13µM*	·	·	?	?
COc1cccc(N2CCN(C3C(=O)c4ccccc4N3C(C)=O)CC2)c1 (centres undefined)	-2%	·	·	·	·
O=C(CCc1ccccc1)Nc1ccc2c(c1)OCCO2	6µM*	13µM*	-1%	3.2µM*	1.8µM*
Cc1ccccc1Nc1nn2c(=O)c3ccccc3nc2s1	2.7µM*	16µM*	-1%	2.5µM*	?
C/C(=N/NC(=O)c1ccccn1)c1c[nH]c2ccccc12	5.4µM*	·	·	2.2µM*	3.5µM*
CCOC(=O)CSc1nc2ccc(NC(=O)c3ccccc3F)cc2s1	15µM*	·	·	·	·
C[C@H]1Cc2c(-c3ccccc3)nc3c(c2CO1)CN(C(=O)NCCc1c[nH]c2ccccc12)CC3	·	-10%[9.22 µM]	-4%[7.66 µM]	·	·
Clc1ccc2nc(N3CCCCC3)sc2c1	2.7µM*	11µM*	-10%	1.4µM*	2.5µM*
CCOc1ccccc1NC(=O)CSc1ccc2nnc(CCNS(=O)(=O)c3ccccc3)n2n1	-2%	·	·	·	·
O=C(CCc1nnc2n(Cc3ccccc3Cl)c(=O)c3ccccc3n12)Nc1ccc(F)cc1	-1%	2%	·	·	·
COc1ccc2nc(C)cc(N/N=C/c3ccccc3)c2c1	9.5µM*	·	·	-2%	-5%
O=C(N/N=C/c1c(Cl)[nH]c2ccccc12)c1ccc2c(c1)OCCO2	1.5µM*	·	·	?	?
O=C(NCC(c1cccnc1)N1CCc2ccccc21)C(=O)Nc1ccccc1F (centres undefined)	-18%	·	·	·	·
CCCC(=O)Nc1cccc(-c2nc3ccccc3o2)c1	?	34%	1%	5%	10%
Cc1nc2ccccn2c(=O)c1NC(=O)c1ccc(F)c(F)c1	4%	·	·	·	·
CCOC(=O)NC(=O)CSc1nc(C)cc(C(F)(F)F)c1C#N	-12%[2.3 µM]	3%	-1%	22%	21%
COc1ccc(C)cc1NC(=O)c1ccc2c(Cl)c3c(nc2c1)CCC3	1.7µM*	-10%	·	·	·
COc1cn(CC(=O)Nc2ccccc2)c(CN2CCCCC2)cc1=O	0%	·	·	·	·
CCCSCCCNC(=O)c1ccc(Cn2c(=O)c3cccn3c3cccnc32)cc1	0%	·	·	·	·
CC1=C(C(=O)Nc2ccccc2)C(c2ccncc2)n2nc(SCc3ccccc3F)nc2N1 (centres undefined)	2%	22%	·	·	·
CC(=O)c1ccc(NC(=O)C2CC(=O)N(Cc3ccccc3)C2)cc1 (centres undefined)	9.5µM*	?	-5%	?	?
COc1cccc(CNC(=O)c2ccc3c(c2)sc2nc(-c4ccccc4)cn23)c1OC	-2%	·	·	·	·
N#C/C(=C\c1ccc(O)c(O)c1)C(=O)NCCCCc1ccccc1	·	·	-2%	·	·
Cc1ccc(-n2ncc(C(=O)N3CCN(C4CCCCC4)CC3)c2C2CCN(C(=O)OC(C)(C)C)CC2)cc1C	1%	·	·	·	·
Cc1cc(CNC(=O)c2cc(COc3ccc(F)c(F)c3)on2)nn1C	?	·	·	2.8µM*	1.3µM*
CCCCC(=O)Nc1ccc(C(=O)Nc2nc(CC(=O)OCC)cs2)cc1	19µM*	-12%	19%	-3%	-4%
Cc1cccc2nc(CSc3ccccc3C(=O)O)cn12	15µM*	·	·	28%	?
Cc1cc(C)c(C#N)c(SCc2nc3ccccc3c(=O)[nH]2)n1	2.4µM*	0.79µM*	-2%	?	?
